Tau fibril ThT: tau fibrillization inhibition (ThT binding); P10636; recombinant tau K18 P301L, heparin-induced fibrillization, ThT fluorescence; Potency, µM (titrated, usually from 57.4 µM), inactives show at the top dose activity, negative = inhibition, most hits filed as inhibitors; 270,000 compounds, 2.1% hits; AID 1460; further: potency means the concentration at half of the fitted maximal effect; nearly all actives have a fitted effect of over 55% in size
Target sequence (P10636 561-689 P618L limits assumed): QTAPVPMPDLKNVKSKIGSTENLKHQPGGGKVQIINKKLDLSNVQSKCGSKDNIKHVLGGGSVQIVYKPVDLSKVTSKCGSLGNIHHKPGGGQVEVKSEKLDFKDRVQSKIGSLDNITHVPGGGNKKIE
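Heparin-induced (20 uM) aggregation of recombinant human K18 P301L tau, 15 uM unlabeled with 0.24 uM labeled, pH 7 acetate buffer, 6 hr at 37 C with compound. Fibrils quantified by 30 uM ThT fluorescence after 1 hr ambient incubation.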
G9a inh: blocks human histone lysine methyltransferase G9a | Q96KQ7 | G9a H3K9 monomethylation, AlphaScreen, 2 h | Potency, µM (top dose mostly 102 µM), inactives show at the highest dose activity, negative = inhibition, most hits filed as inhibitors | 350,000 compounds, 8.8% hits; further: potency means the concentration at half of the fitted maximal effect; nearly all actives have a fitted effect of over 75% in size
Target sequence (Q96KQ7 913-1193 limits assumed): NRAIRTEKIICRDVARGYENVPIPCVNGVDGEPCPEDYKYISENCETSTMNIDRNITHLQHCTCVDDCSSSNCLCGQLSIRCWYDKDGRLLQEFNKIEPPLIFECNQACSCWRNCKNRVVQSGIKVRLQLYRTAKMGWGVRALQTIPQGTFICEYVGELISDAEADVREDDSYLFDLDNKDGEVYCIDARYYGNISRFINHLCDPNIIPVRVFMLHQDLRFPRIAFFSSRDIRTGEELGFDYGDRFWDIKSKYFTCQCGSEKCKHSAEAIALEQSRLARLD
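G9a (20 nM) was preincubated 15 min with compound, then reacted 2 h at room temperature with 500 nM biotin-H3K9 peptide and 20 µM SAM. Monomethyl-H3K9 detected by AlphaScreen using anti-H3K9me1 antibody.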
Tau fibril FP: tau fibrillization inhibition (FP). 280,000 compounds, 0.39% hits. K18 P301L tau heparin fibrillization, Alexa594 FP, 6 h. P10636. Potency, µM (top dose mostly 57.7 µM), for the others: at the top dose activity, negative = inhibition, hits mostly inhibitors; further: potency means the concentration at half of the fitted maximal effect; nearly all actives have a fitted effect of over 55% in size
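Human tau K18 […] P301L fragment, 15 uM unlabeled plus 0.24 uM Alexa 594-labeled tau (final), with compound and 20 uM heparin in 100 mM sodium acetate pH 7; 6 hr at 37 C, then Alexa 594 FP read.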
Tau fluor counter: counter-screen for tau fibril formation inhibitors; tau K18 P301L Alexa594 fluorescence, heparin fibrillization; Potency, µM (top dose mostly 57.7 µM), without a hit: at the highest dose activity change, negative = decrease; 280,000 compounds, 0.93% hits; AID 1463; further: potency means the concentration at half of the fitted maximal effect; nearly all actives have a fitted effect of over 55% in size
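Human tau K18 P301L (15 uM unlabeled, 0.24 uM Alexa 594-labeled) in 100 mM sodium acetate pH 7 with 20 uM heparin, 6 hr at 37 C. ThT 30 uM added, 1 hr ambient; Alexa 594 FP and total fluorescence read at 555/632 nm.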
Sfp PPTase inh: blocks B. subtilis Sfp PPTase activity; Q9F4F7; Potency, µM, for inactives: largest response in the series, negative = inhibition, usual class: inhibitors; AID 1490; 310,000 compounds, 3.5% hits; Biochemical Sfp PPTase activity, qHTS;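 further: the enzyme is Sfp with the accession as filed and its product quenches rhodamine fluorescence; potency means the concentration at half of the fitted maximal effect; 0% = enzyme reaction without inhibitor and -100% = no enzyme wells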
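Fluorescence-quenching assay with 15 nM Sfp, 5 uM rhodamine-CoA and 12.5 uM BHQ-2-labelled ybbR peptide in pH 7.6 Hepes/MgCl2 buffer. Enzyme was pre-incubated with compound for 15 min at room temperature. Rate was taken from the 30-min fluorescence change (525/598 nm).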
FBPA coupling cs: inhibits coupling enzyme system, counter-screen for aldolase hits; coupling enzyme system counterscreen, AmpLite Red fluorescence; activity change, negative = inhibition, % at 58.2 µM, hits read low; 290,000 compounds, 0.67% hits; AID 2472; in the data active means activity change below about -30%
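Activity here indicates interference with the coupling reaction, not aldolase inhibition. Compounds at 57.5 uM final met coupling enzymes for 10 min at RT; substrate and AmpLite Red detection followed, with a 525/598 nm fluorescence read after 20 min.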
The depositor's hits bear a star; ? = inconclusive; . = not tested or not shown; [ ] = another dose, or the depositor's remark. This is a sample that favours compounds with a hit; in the whole collection about 11% have one here. Unless noted, the call rests on the fitted dose curve; in most records, active means well fitted curve in the direction sought with a large enough effect; inconclusive means small, poorly fitted or top-dose-only effect, or another doubt; inactive means no such curve, though single readings can be large; an effect the other way counts as inactive or inconclusive. Unless noted, on the % scale 0 is the no-effect control and ±100 the full control effect.

SMILES	Tau fibril ThT	G9a inh	Tau fibril FP	Tau fluor counter	Sfp PPTase inh	FBPA coupling cs
CCc1ccc(-c2nc(CS(=O)CC(=O)NCc3ccc4c(c3)OCO4)c(C)o2)cc1 (centres undefined)	.	40µM*	.	.	-5%	.
O=C(COC(=O)c1ccc(F)cc1F)Nc1ccc2[nH]c(=O)[nH]c2c1	?	?	9%	-27%	9%	4
COc1ccc(C(C)=O)c2c(O)cccc12	?	?	6%	-14%	-1%	-37*
CCn1c(Cc2ccccc2)nnc1SCC(=O)Nc1ccc(OC)cc1	0%	15%[59 µM]	7%	-2%	7%	1
Cc1ccc(OCC(=O)Nc2nnc(SCc3cc(=O)c4ccccc4[nH]3)s2)cc1	-9%	-3%[59 µM]	-2%	-11%	.	.
S=c1nc(C2CCCCC2)[nH][nH]1	-10%	?	4%	-2%	56µM*	1
CC(Cc1nnc(N)s1)c1ccccc1 (centres undefined)	.	32µM*	.	.	50µM*	0
CC(C)(C)C(=O)/C(=C/c1ccc(Cl)cc1)n1cncn1	.	-9%	.	.	9%	-1
CCOC(=O)C1CCN(CC(=O)Nc2ccc(S(=O)(=O)N3CCC(C)CC3)cc2)CC1	.	-8%	.	.	7%	-1
COc1cc(C(C)=O)ccc1OCCCN1CCC(Cc2ccccc2)CC1	.	35µM*	.	.	-10%	0
CCCSc1nc(N)c2c3c(sc2n1)CN(C)CC3	-9%	-46%[12.7 µM]	-7%	-8%	3%	2
COc1ccc(-c2cc(=O)c3ccccc3o2)cc1OC	?	.	-9%	-14%	35µM*	-27
CCn1c(-c2ccc(F)cc2)n[nH]c1=S	1%	?	2%	1%	-25%	3
CC(=O)N1CCc2cc(Br)cc(S(=O)(=O)N3CCN(c4cccc(C)c4)C(C)C3)c21 (centres undefined)	-12%	?	0%	-29%	.	.
O=c1oc2ccccc2cc1-c1csc(Cc2nc(-c3ccc(Cl)cc3)cs2)n1	-15%	?	0%	-27%	4%	-1
CCCCc1ccc(NC(=O)Cn2cnc3c(oc4ccccc43)c2=O)cc1	-4%	-35%[59 µM]	?	?	.	.
C#Cc1ccc([C@H]2C=C(C(=O)N3CCN(Cc4ccc5c(c4)OCO5)CC3)O[C@@H](OCC)[C@@H]2CCCO)cc1	-13%	9%[12.7 µM]	12%	-1%	7%	1
O=C(c1ccccc1)N(Cc1ccco1)Cc1cccs1	-13%	-4%[59 µM]	-4%	-11%	.	.
CN1CCN(C(=O)c2ccc(CS(=O)(=O)c3c(Cl)cccc3Cl)o2)CC1	-4%	0%[59 µM]	-8%	-4%	14%	0
COc1ccc2c(c1)CC/C(=C\C=C\c1ccccc1OC)C2=O	7%	7.9µM*	6%	9%	25µM*	-40*
COc1ccc(-c2ccc(C(C)=O)cc2)cc1C1C2C=CCCC2(C)C(=O)N1Cc1ccccc1 (centres undefined)	.	.	.	.	45µM*	-1
Cc1ccccc1-n1c(=O)c2c3c(sc2n2cnnc12)CCCC3	-2%	-7%[59 µM]	-2%	-4%	.	.
CCOc1ccc(N=Nc2c(=O)[nH]n3c(C)cc(C)nc23)cc1	13µM*	7.1µM*	4%	-14%	-11%	3
CCCCSc1nnc2c(n1)OC(c1ccc(Br)s1)Nc1ccccc1-2 (centres undefined)	?	7.1µM*	-1%	-13%	.	.
Oc1ccc(-c2csc(Nc3ccccn3)n2)cc1O	.	11µM*	.	.	45µM*	0
SMILES	Tau fibril ThT	G9a inh	Tau fibril FP	Tau fluor counter	Sfp PPTase inh	FBPA coupling cs
O=C(COc1ccccc1)NC1C(=O)N2C(C(=O)O)=C(Cl)CSC12 (centres undefined)	.	35µM*	.	.	-18%	0
COc1ccccc1OCC(=O)Nc1cc(C)ccc1NC(=O)c1ccco1	.	23%	.	.	7%	.
Cc1ccc(NCc2ccco2)cc1C	?	4.5µM*	-6%	-19%	79µM*	-1
O=C(NC(=S)Nn1cnnc1)c1ccccc1Cl	-9%	14µM*	-8%	-4%	40µM*	-2
O=C(Nc1nnc(CCc2ccccc2)s1)c1cccc(F)c1	.	.	.	.	2%	0
Cc1c(CCC(=O)O)c(=O)oc2cc(OCc3ccccc3F)ccc12	.	23%	.	.	31%	13
COC(=O)c1cc(Nc2nc3ccccc3nc2NS(=O)(=O)c2ccc(C)cc2)ccc1Cl	?	7%[59 µM]	-14%	?	.	.
COc1cc(/C=C2\SC(=S)N(NC(=O)c3ccc(O)cc3)C2=O)ccc1O	.	-47%[12.7 µM]	.	.	5%	7
CCOc1ccc(Br)cc1C1C(C(=O)OC)=C(C)NC2=C1C(=O)c1ccccc12 (centres undefined)	10µM*	?	1%	7.9µM*[quencher]	.	.
Cc1nnc(NC(=O)C2c3ccccc3Oc3ccccc32)s1	-9%	11µM*	-11%	-9%	-91%	-2
CCOC(=O)c1cc(-c2ccc(OC)c(S(=O)(=O)NC3CCCCC3)c2)on1	6%	2%[59 µM]	7%	-13%	.	.
COc1cccc(NC(=O)CSc2ccc(-c3ccco3)nn2)c1	.	-26%	.	.	50µM*	.
Cc1ccc(Nc2nc(-c3ccccc3)cs2)nc1	.	2%[59 µM]	.	.	-18%	-1
CCN1CCN(c2ccc(S(=O)(=O)N3CCCCC3)cc2NC(=O)CC(C)c2ccccc2)CC1 (centres undefined)	.	50µM*	.	.	.	.
Clc1ccccc1OCCN1CCC(Cc2ccccc2)CC1	-9%	8.9µM*	-3%	-9%	-20%	2
CC(=O)Nc1ccc(S(=O)(=O)N2c3ccccc3NC(=O)CC2C)c(Cl)c1 (centres undefined)	.	.	8%	-4%	9%	3
Cc1ccc(C(c2nnnn2Cc2cccs2)N2CCN(C(=O)c3ccco3)CC2)cc1 (centres undefined)	-8%	40µM*	6%	-1%	-23%	0
COc1ccc(C(=O)NC2CCN(Cc3c(F)cccc3Cl)CC2)cc1OC	.	-3%[12.7 µM]	.	.	6%	1
COc1cc(OC)c(NC(=O)NCc2cccn2Cc2ccccc2)cc1Cl	-17%	-6%[59 µM]	-11%	14µM*[quencher]	.	.
CC(C)COc1cccc(C(=O)Nc2ccc(N3CCOCC3)cc2N2CCOCC2)c1	.	7.1µM*	.	.	.	.
Cc1cccc(C(CC(=O)NCc2ccco2)c2ccccc2)c1O (centres undefined)	-2%	45µM*	-10%	-11%	3%	3

High-throughput results from PubChem BioAssay.
